# Some of the results follow. Unmarked numbers belong to inactive results.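 The calls were made as follows: active = compounds giving 40% or more inhibition at 20 µM in any one of the three replicates; inactive = the rest.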
# Molecular target: Uracil-DNA glycosylase (Escherichia coli (strain K12)) (UniProt P12295)
# Assay: uracil-DNA glycosylase inhibition, oligo cleavage readout – biochemical, single concentration, fluorescence, FAM/TAMRA oligo, counter-screen for APOBEC3G inhibitor project, confirmation (AID 504715);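 also: plate controls were DMSO wells with UDG and oligo for no effect and DMSO wells lacking both for full effect; inhibitors lower the FAM signal released by uracil excision and alkaline cleavage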
# Conditions: UDG counterscreen, at 20 µM, active compounds read high
# Chain of Uracil-DNA glycosylase (Escherichia coli (strain K12)) (P12295 whole entry, looked up): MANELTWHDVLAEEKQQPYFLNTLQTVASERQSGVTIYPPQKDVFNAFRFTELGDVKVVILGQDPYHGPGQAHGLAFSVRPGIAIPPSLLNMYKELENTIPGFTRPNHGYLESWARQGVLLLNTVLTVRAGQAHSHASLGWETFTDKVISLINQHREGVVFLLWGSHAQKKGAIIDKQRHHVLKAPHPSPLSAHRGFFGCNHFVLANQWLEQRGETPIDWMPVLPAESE
row,SMILES,inhibition
1,S=c1[nH]nc(Nc2ccccc2)s1,6.03%
2,S=c1[nH]nc2c3c4c(sc3ncn12)CCCC4,-7.25%
3,COC(=O)c1cccc(-n2[nH]nnc2=S)c1,-3.23%
4,COc1ccc(N2C(=O)CC(Sc3n[nH]c(-c4ccc(C)cc4)n3)C2=O)cc1 (stereo unspecified),-1.53%
5,Cc1cc(-c2n[nH]c(=S)n2-c2ccc(C)c(C)c2)no1,-3.59%
6,Nc1ccccc1SC(C[N+](=O)[O-])c1ccccc1 (stereo unspecified),-4.66%
7,S=c1[nH]nc(-c2ccco2)n1/N=C/c1ccccc1,-2.84%
8,COc1ccccc1-n1c(-c2cc(-c3ccco3)[nH]n2)n[nH]c1=S,-3.83%
9,CCOc1ccc(NC(=O)c2ccc(NC(=O)COC(=O)c3ccc(NC(=O)CC#N)cc3)cc2)cc1,2.3%
10,O=C1C=CC(=O)N1c1ccc(N2CCCCC2)cc1,-1.51%
11,COCc1c(N)c(C)nc(Cl)c1C#N,-3.83%
12,Cc1cc(C)c2c(-c3ccc(F)cc3)c(C#N)c(=O)n(C)c2n1,-3.68%
13,S=c1[nH]ccn1-c1ccc(Cl)cc1,2.81%
14,Cc1ccnc(-n2sc3ccccc3c2=O)n1,-5.94%
15,Cc1nc([N+](=O)[O-])nn1C12CC3CC(CC(Br)(C3)C1)C2,2.58%
16,CCC(CC)c1nnc(NC(=O)C2CCN(C(=O)c3ccco3)CC2)s1,4.07%
17,CC(C)(C)c1nnc(NC(=O)C2c3ccccc3Oc3ccccc32)s1,-3.35%
18,CCOc1cc(C(=S)N2CCOCC2)ccc1O,-2.88%
19,CCc1c(C)[nH]c(=S)c(C#N)c1C,-0.5%
20,COc1ccc(OCc2n[nH]c(=S)n2N)cc1,-3.03%
21,S=c1[nH]nc(NCCc2ccccc2)s1,-0.78%

# Reference: PubChem BioAssay AID504715 (Sanford-Burnham Center for Chemical Genomics, 2011)
